Numbering of substitutions follows the chain as printed. Over roughly 5,800 sequences, “enrichment r” has its median near 0.68; the highest 2% begin near 11. Shown is part of a subset that was picked to be rich in the highest values.
T1: UNK ZnF1-6 (called full-length) (human, UniProt Q9C0B0 30-357)
T1 sequence: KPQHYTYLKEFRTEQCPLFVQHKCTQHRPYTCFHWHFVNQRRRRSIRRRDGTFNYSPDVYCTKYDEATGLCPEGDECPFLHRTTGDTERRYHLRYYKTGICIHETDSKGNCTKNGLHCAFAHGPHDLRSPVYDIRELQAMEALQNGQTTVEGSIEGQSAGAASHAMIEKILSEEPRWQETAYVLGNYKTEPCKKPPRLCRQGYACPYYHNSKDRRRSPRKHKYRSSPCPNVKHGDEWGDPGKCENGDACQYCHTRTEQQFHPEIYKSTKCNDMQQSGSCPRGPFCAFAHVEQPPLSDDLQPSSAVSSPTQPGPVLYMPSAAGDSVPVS

B1: chr3:23980279:23980388:+|3pUTR|ENSG00000174738|unk|FALSE|unique (ssRNA)
RNA: GGGAGUUCUACAGUCCGACGAUCUUUUUCUUUUCCAAUAUAAAGUUUGCUGAAUGUACAAGAAGAGUUUAUCACUUAGGAUAUAGAAUUUUUUUAGGGGUUGGGGGAGGGGAUCUGUUAGGAAACUGUUACCUAUAAACAAAGCAACAGAGGAUUGAGCAUCA
B2: chr1:6525536:6525637:-|3pUTR|ENSG00000162408|msi1|total|mutant (ssRNA)
RNA: GGGAGUUCUACAGUCCGACGAUCACAGUUUGUGUGCCAUUAAAACAGAGAUUCCUCAGAAAGUUCUUCAGGGACCUGGUUAUCCGAAUCAGGAUAAAAAUAAGGAAACUGGGGCCAUUACAAUGUACCGAGAAGGAAGGAAGACAACAGAGGAUUGAGCAUCA
B3: chr1:85021069:85021276:-|CDS|ENSG00000055732|control|control|control (ssRNA)
RNA: GGGAGUUCUACAGUCCGACGAUCGAUAUGUUUGCCACGUUUGCAAAAAUGCAGCAAAAAAGUUACUUAGUCUGGCUGUUUAGUAGAAUUUACCUCUACUCAUUCAUCAGCCUCUUUAUAUAUAUGAUUUUAAGUCUUUUCAUUCAACAGAGGAUUGAGCAUCA
B4: chr1:42176760:42176861:-|3pUTR|ENSG00000198815|msi1|FALSE|bound_elsewhere (ssRNA)
RNA: GGGAGUUCUACAGUCCGACGAUCGUCGCUCAGAUGUCCUUUGAAGUGGGAGGGAAUCAAUCCGGGGAUAAUUUCAAAUGGAAUAGAGUAUUUUGAUAUUGUUCAUUCAGAGGGUGAUGUGUACAUAUCUAUAUUGUAUAUAUGCAACAGAGGAUUGAGCAUCA
B5: chr8:108778973:108784180:-|three_prime_utr|ENSG00000164841|control|control|control (ssRNA)
RNA: GGGAGUUCUACAGUCCGACGAUCAAGUUUAUUUCACAAACCAACAGCCAGUAAGUGUUUUUGUUCUCUAUGUGUCUUCUAUUUAGAAGAAAAGCCAUGUAAGAUGUAUAAGAAACCACAACCAGCCACACCUAUCCUUCUGAACAACAGAGGAUUGAGCAUCA
B6: ENSG00000072803:stop:overlap|stop_codon|ENSG00000072803|stop_codon|NA|stop_codon (ssRNA)
RNA: GGGAGUUCUACAGUCCGACGAUCCUGGAUACAGUAAACGGAAAGAAUCUUGGAAGAUGCUUGACUGCUGUCUUUUCUCAGACUAGUCUGAAAGGGAAAACCCCCAUUCAUUCUGGAUUGGUGGAUCUGAAGUACAAAAUAUUUCAACAGAGGAUUGAGCAUCA
B7: chrX:47571900:47572933:-|three_prime_utr|ENSG00000008056|control|control|control (ssRNA)
RNA: GGGAGUUCUACAGUCCGACGAUCAAACCUGACUCCUCCUGGCCCUAAAUCCGGUUCUCACAUGUGGAAUCCCCAAGUCCUUUUAGAACCCCACUCGUGGUCACUUCAGGAUCUACUUCUGUUUUAGAACCUCCACAUUCCUGACAACAGAGGAUUGAGCAUCA
B8: chr7:80742902:80743013:-|3pUTR|ENSG00000075223|msi1_unk|total|mutant (ssRNA)
RNA: GGGAGUUCUACAGUCCGACGAUCUCAGAGUCACAGUUCCCUUUAUUUCACAUAAGCCCAAACUGACCGACAGUAACGGUGUUCCGUUUUAUACUAUAUUUGUGCUAUUUAAUUCUUUCUAUUUUCACAAUUAUUAAAUUGUGUCAACAGAGGAUUGAGCAUCA
B9: chr5:180576808:180576909:+|3pUTR|ENSG00000113300|unk|total|mutant (ssRNA)
RNA: GGGAGUUCUACAGUCCGACGAUCUAUUUUCCGUGUCCUAAAUAAUUUUCAAUAAUCUAUAAUCCCUAAAAUGCAAUAAAAACCCGUAUGUUUUCACGGUGUAUAUUUUUUUUCAAAAAUUCUGUAACAAAUAUAUUUAAUGUGCAACAGAGGAUUGAGCAUCA
B10: chr1:161190761:161190881:-|3pUTR|ENSG00000158859|msi1|total|mutant (ssRNA)
RNA: GGGAGUUCUACAGUCCGACGAUCUGCGGGUCACAGGAGGGAGGGGGAAGGCAGGGAGGGCCUGGGCCCCAGUUGUAUUUAUUCCGUAUUUAUUCACUUUUAUUCCGCACCAGGGAAGGGGACAAGGACCCGGGUCCUGGGGAACAACAGAGGAUUGAGCAUCA
B11: chr19:39539560:39539696:-|CDS|ENSG00000176396|unk|FALSE|unique (ssRNA)
RNA: GGGAGUUCUACAGUCCGACGAUCCGGGAACGGAGGCCUGGCUGCGUUGCCCUAUCUCCGUCUCCGCCACCCACUUAGCGUUUUAGGCAUCAAUUACCAGCAGUUUCUCCGCCACUAUCUGGAAAAUUACCCGAUUGCUCCCGGCAACAGAGGAUUGAGCAUCA
B12: ENSG00000181035:stop:overlap|stop_codon|ENSG00000181035|stop_codon|NA|stop_codon (ssRNA)
RNA: GGGAGUUCUACAGUCCGACGAUCUGGGCAUCAGCUUCACCACCUUCGACCUCAUGCAGAUCCUGCUGCGGCACCUGCAGAGCUAGGGGACCCUGAGCUGCUCUCAGGACGGUGGACCGGUGACCCCUUUGUAUUCUGGGCCCACAACAGAGGAUUGAGCAUCA
B13: chr1:161190761:161190881:-|3pUTR|ENSG00000158859|msi1|FALSE|unique (ssRNA)
RNA: B10 RNA with C83U, C84A, C104U, C105A, C129U, C130A
B14: chr7:20412070:20412171:+|3pUTR|ENSG00000105855|msi1|total|mutant (ssRNA)
RNA: GGGAGUUCUACAGUCCGACGAUCCUUUUUUUUUAUAAUAAACUUCCAAGAUUUGCUGUCUUCCAGCACUUGAGUUAAAGUACCCGAUACUGCAUUUUGAUGAAGACUAACCCCAUCUCAUAUUCUACCCUAAAGAGAACUGAACAACAGAGGAUUGAGCAUCA
B15: chr5:180576808:180576909:+|3pUTR|ENSG00000113300|unk|FALSE|unique (ssRNA)
RNA: B9 RNA with C83U, C84A
B16: chr8:37861146:37861251:-|3pUTR|ENSG00000156675|unk|FALSE|unique (ssRNA)
RNA: GGGAGUUCUACAGUCCGACGAUCCUGUGCAGAGCAAGAAGAUGAUACUUAUUUUUGAAUUUGUAUUUUUAAAACUAGAUUUAUAGACUUUUUUUUUUUUUAACUAGGGCACUUGCUUCCUUCUUAGCUAAAAGCACCAGCUGACAACAGAGGAUUGAGCAUCA
B17: chr4:87473334:87473774:-|three_prime_utr|ENSG00000152583|control|control|control (ssRNA)
RNA: GGGAGUUCUACAGUCCGACGAUCCUUUCCAGCAUCCUCCUCUGUUCUAACCACUUCAGAAAUAUAUGCAGCUGUGAUACUUGUAGAUUUAUAUUUAGCAAAAUGUUAGCAUGUAUGACAAGACAAUGAGAGUAAUUGCUUGACCAACAGAGGAUUGAGCAUCA
B18: chr19:18196783:18197469:-|three_prime_utr|ENSG00000105649|control|control|control (ssRNA)
RNA: GGGAGUUCUACAGUCCGACGAUCACUACCCGGGCCUGACCCGGCCCCUACCAGCCACGGGCACAAGACCCCUGCUCCUGACUUAGCCCGUCACCCUUAUUUAUUAUUGUAGCUAUUUAUUUAUUUAUUGAAGAUGUCCCCCAGCAACAGAGGAUUGAGCAUCA
B19: chr15:93024873:93024975:+|3pUTR|ENSG00000173575|unk|total|mutant (ssRNA)
RNA: GGGAGUUCUACAGUCCGACGAUCGGUCCAGCUCUGAUUCGGGUCACCACUCCUGCACUUUGGCACCCCAUCCCAUUCCAGCCCCGUUCUGGCCUCCCACUUUGACGGGCACUUGGAGGAGGAGCUGACUGUGUGUGUACCAGCCAACAGAGGAUUGAGCAUCA

These binders were tested against T1, UNK ZnF1-6 (called full-length) (assay: nsRBNS (natural sequence RNA bind-n-seq); RBNS binding buffer (assumed for nsRBNS): 25 mM Tris pH 7.5, 150 mM KCl, 3 mM MgCl2, 0.01% Triton X-100, 500 ug/ml BSA, 20 U/ml SUPERase-In, 4 C; UNK is unkempt and MSI1 is Musashi-1; names of the RNAs are library labels; protein concentration not given here; high values mean tight binding).

Binder | binding signal [enrichment R]
B1 | 3.03
B2 | 0.553
B3 | 1.95
B4 | 1.26
B5 | 0.507
B6 | 1.04
B7 | 0.975
B8 | 1.71
B9 | 10.6
B10 | 2.05
B11 | 1.3
B12 | 1.2
B13 | 32.9
B14 | 0.911
B15 | 20.9
B16 | 53.1
B17 | 2.1
B18 | 66
B19 | 4.11
